Screen size: about 13,000 compounds; about 3,200 (25%) showed an effect of 50% or more. The list shows a part of the results.
test system: P. falciparum stage V gametocytes; parameters: BacTiter-Glo ATP luminescence viability of purified stage V gametocytes in 384-well plates, per cent inhibition versus DMSO; conditions: 48 h, 5 µM; inhibitor

Row | SMILES | % Inhibition [%]
1 | Cc1ccc(-c2ccc(NC(=O)N3CCc4cc(Br)c(N5CCN(C)CC5)cc43)cc2)cn1 [TCMDC-139294] | -24.43
2 | O=C(/C=C/c1ccc(Cl)cc1)NCCCCCN1CCCN(C(=O)Nc2cccc(Cl)c2)CC1 [TCMDC-136102] | -54.14
3 | CCCC(=O)Nc1ccc(Cl)c(NC(=O)COc2cc(C)ccc2C(C)C)c1 [TCMDC-123706] | -6.515
4 | CCCN(CCC)CCCN(CCCN(CCC)CCC)c1cc(C)nc(Nc2ccc3cc(Br)ccc3c2)n1 [TCMDC-138006] | 102.3
5 | Cc1cc(N[C@@H](CC(C)C)C(=O)NCCOc2ccccc2)nc(NCCc2ccc(F)cc2)n1 [TCMDC-134795] | 47.6
6 | Clc1ccc(CNc2ccnc(NCc3cccnc3N3CCCC3)n2)c(Cl)c1 [TCMDC-135112] | 11.98
7 | COc1ccc(NC(=O)Nc2ccc(-c3ccccc3)cc2)cc1Cn1cnc(N2CCCNCC2)cc1=O [TCMDC-134316] | 22.91
8 | COc1ccc2nccc([C@@H](O)CN3CCC(NC(=O)c4ccc(Cl)c(Cl)c4)CC3)c2c1 [TCMDC-141036] | -20.77
9 | CCOc1ccc(C(=O)Nc2cc(Br)c3c(c2)CNCC3)cc1Br [TCMDC-139729] | 61.1
10 | CCOc1ccccc1CNc1nccc(NCCc2cn(C)c3ccccc23)n1 [TCMDC-135123] | 47.81
11 | COc1cc(NC(=O)c2cccc([N+](=O)[O-])c2)cc(S(=O)(=O)c2ccc(Cl)cc2)c1 [TCMDC-124901] | 21.63
12 | COc1ccc(-c2nc3cccnc3n2CC(=O)Nc2cc(Cl)c(Cl)cc2Cl)c(OC)c1 [TCMDC-135101] | 5.638
13 | Cc1cccc(NC(c2cccs2)c2c(NC(=O)c3ccccc3)sc(C)c2C)n1 (centres unmarked) [TCMDC-124747] | -63.38
14 | Cc1[nH]c(C)c(-c2ccc(-c3ccccc3F)nc2)c(=O)c1Br [TCMDC-135926] | 66.81
15 | c1ccc(Oc2ccc(Nc3ccnc4cc(-c5ccc(CN6CCNCC6)o5)ccc34)cc2)nc1 [TCMDC-138421] | 97.92
16 | CC(=O)N/N=C/[C@H](CCc1ccccc1)NC(=O)[C@H](CC(C)C)NC(=O)c1cccc(OCCN2CCOCC2)c1 [TCMDC-135972] | 30.82
17 | CCOc1cc(C(=O)NCc2cccc(C(F)(F)F)c2)ccc1-c1nc2ccc(Cl)cc2[nH]1 [TCMDC-140902] | 11.85
18 | CCOC(=O)NCC(=O)Nc1cccc(-c2cccc(-c3nc4c(C)cccc4[nH]3)c2)c1 [TCMDC-137048] | -2.875
19 | O=C(Nc1ccc(-c2cccc(-c3nc4ccc(F)cc4[nH]3)c2)cc1)Nc1ccc(Cl)c(Cl)c1 [TCMDC-133282] | -9.249
20 | O=C(Nc1ccccc1)N1CCC(CN2CCOC(c3ccccc3)(c3ccccc3)C2)CC1 [TCMDC-136344] | 40.09
21 | O=C(/C=C/c1ccc(Cl)c(Cl)c1)N1CCC(CN2CCC(Cc3nc4ccccc4[nH]3)CC2)CC1 [TCMDC-140119] | 26.7
22 | O=C(Cc1ccc(Cl)cc1)NC1CCN(c2ccnc3cc(Cl)ccc23)C1 (centres unmarked) [TCMDC-133399] | -11.42
23 | FC(F)(F)c1ccc(-c2cncc(-c3ccc(C(F)(F)F)cc3)n2)cc1 [TCMDC-138711] | -27.18

Row | SMILES | % Inhibition [%]
24 | CC[C@H]1CN2CC[C@@H]1C[C@@H]2[C@@H](O)c1cc(-c2ccc(F)cc2)nc2ccc(OC)cc12 [TCMDC-141379] | 96.07
25 | NC(=O)c1cccc(CN2Cc3ccccc3OC3(CCN(Cc4c[nH]c5cnccc45)CC3)C2)c1 [TCMDC-133382] | -16.29
26 | CNC(=O)c1cc(S(=O)(=O)N2CCN(c3ccccn3)CC2)cs1 [TCMDC-124847] | 78.13
27 | NC(=O)c1ccccc1OCC(=O)Nc1ccc(-c2cccc(-c3nc4ccc(C(F)(F)F)cc4[nH]3)c2)cc1 [TCMDC-132129] | 71.31
28 | CNCc1cccc2[nH]c(-c3ccc(Cc4cc(Cl)ccc4OCC(C)C)o3)nc12 [TCMDC-137044] | 60.59
29 | COc1cc(OC)c2c(C)cc(NCCCN3CCOCC3)nc2c1 [TCMDC-125775] | -9.297
30 | O=C(NCCCN1CCCC1=O)NCc1ccccc1 [TCMDC-123844] | 3.062
31 | N=c1sc2ccccc2n1CC(O)c1ccc(Cl)c(Cl)c1 (stereo not drawn) [TCMDC-124031] | 27.67
32 | COc1ccc(Cc2cccc(C(C(=O)NCc3cc(Cl)cc(Cl)c3)N3CCN(C)CC3)c2)cc1 (stereo not drawn) [TCMDC-135619] | 76.97
33 | O=C(/C=C/c1ccc(Cl)c(Cl)c1)NCCCCCN1CCC(NC(=O)Nc2cccc(Cl)c2Cl)CC1 [TCMDC-135725] | -48.39
34 | O=C(c1cc2c(s1)-c1cccc(Cl)c1SC2)N1CCN(c2ccncc2)CC1 [TCMDC-133145] | 30.1
35 | O=C(Nc1ccccc1)Nc1cccc(-c2ccc(-c3nc4ccc(C(F)(F)F)cc4[nH]3)cc2)c1 [TCMDC-133151] | -20.54
36 | FC(F)(F)c1cccc(Nc2nc3ccccc3nc2Nc2cccc(C(F)(F)F)c2)c1 [TCMDC-124162] | 95.6
37 | CC(=O)Nc1ncc(C(=O)Nc2cccc(-c3cccc(-c4nc5ccc(C(F)(F)F)cc5[nH]4)c3)c2)s1 [TCMDC-136918] | 17.49
38 | O=C(c1ccc(-c2ccc(-c3nc4ccccc4[nH]3)s2)cc1)N1CCCCC1CN1CCC(O)C1 (stereo not drawn) [TCMDC-132341] | -18.79
39 | CCOc1cc(C(=O)NC2CC(C)(C)NC(C)(C)C2)ccc1-c1cc2cc(Cl)c(Cl)cc2[nH]1 [TCMDC-139960] | 72.27
40 | CN(C)C(=O)c1ccc(CN(Cc2cccc(OC(C)(C)C)c2)Cc2ccc3c(c2)OCCO3)cc1 [TCMDC-136614] | 66.69
41 | O=C(Cc1c[nH]cn1)Nc1ccc(-c2ccc(-c3nc4ccccc4[nH]3)s2)cc1 [TCMDC-136939] | -25.08
42 | COc1ccc(-c2ccc(NC(=O)c3cccc(Cl)c3)cc2)cc1CN(C)CCN(C)C [TCMDC-133335] | 14.93
43 | Cc1nc(C(C)Nc2nncc(-c3ccc(Cl)cc3)n2)cs1 (centres unmarked) [TCMDC-124636] | -29.02
44 | C=CCn1cc(C2CCN(CCCCNC(=O)c3sc(-c4ccc(C(F)(F)F)cc4)nc3CO)CC2)c2cc(OC)ccc21 [TCMDC-138828] | 92.56
45 | O=C(C=Cc1ccc(-c2ccccc2)cc1)N1CCC(CCN2CCC(c3c[nH]c4ccccc34)CC2)CC1 [TCMDC-139941] | 105.7
46 | CC(=O)N1N=C(c2[nH]c3ccc(Br)cc3c2C)OC1c1ccccc1 (stereo not drawn) [TCMDC-124752] | 9.307

Row | SMILES | % Inhibition [%]
47 | CCOc1cc(C(=O)NC2CCN(Cc3ccccc3)C2)ccc1-c1nc2ccc(Cl)cc2[nH]1 (stereo not drawn) [TCMDC-140911] | -5.376
48 | COc1ccc2nccc(N3CCC(NCCNS(=O)(=O)c4ccc5c(c4)NC(=O)CS5)C3)c2n1 (stereo not drawn) [TCMDC-134527] | -17.46
49 | CC(C)(C)c1ccc(S(=O)(=O)Nc2ccccc2N2CCOCC2)cc1 [TCMDC-124560] | 22.48
50 | CC(=O)CC(=O)N1CCN(c2ccccc2)CC1 [TCMDC-125502] | -5.255
51 | COC(=O)c1cccc(CNCc2ccc(-c3cccc(-c4nc5cccc(C)c5[nH]4)c3)cc2)c1.O=C(O)C(F)(F)F [TCMDC-132948] | 73.37
52 | COc1ccc(-c2ccc(NC(=O)c3cccs3)cc2)cc1CN1CCCN(C)CC1 [TCMDC-132509] | -9.366
53 | COc1ccc2nccc([C@@H](O)CN3CCC(NCc4cn5cc(F)ccc5n4)CC3)c2c1 [TCMDC-140778] | 43.65
54 | CCCCCCCN1CC[C@@H](CCCc2ccnc3ccc(OCCCCNC(N)=NO)cc23)[C@@H](CC)C1 [TCMDC-139839] | 107.7
55 | O=C(NCC(CCCN1CCC(c2c[nH]c3ccccc23)CC1)c1ccccc1)Nc1ccc(Cl)c(Cl)c1 (stereo not drawn) [TCMDC-139507] | -18.56
56 | CCCCc1ccccc1NS(=O)(=O)c1ccc(OC)c(N2CCNCC2)c1 [TCMDC-139238] | 19.7
57 | C=C[C@]1(C)C[C@@H](OC(=O)c2cncn(COC)c2=O)[C@]2(C)[C@H](C)CC[C@]3(CCC(=O)[C@H]32)[C@@H](C)[C@@H]1O [TCMDC-141314] | 6.014
58 | CCCc1cc(Cc2cnc(N)nc2N)ccc1OCCCCCC(=O)OCC [TCMDC-137232] | -11.7
59 | CC(=O)c1c(C)[nH]c(C(=O)Nc2ccc(-c3nc4ccc(C)cc4s3)cc2)c1C [TCMDC-124493] | 55.35
60 | CCOC(=O)c1c(CN(CC)CC)n(-c2ccccc2)c2cc(Br)c(O)cc12 [TCMDC-125679] | -14.42
61 | CC1(C)N=C(N)N=C(N)N1c1ccc(Oc2ccc(Cl)cc2)c(Cl)c1 [TCMDC-123522] | 76.9
62 | COc1ccc2nccc(NN=Cc3ccncc3)c2c1 [TCMDC-142033] | 25.13
63 | CN(C)CCNC(=O)c1cc2c(-c3ccc(Cl)cc3)nn(C)c2s1 [TCMDC-123580] | -36.25
64 | Cc1ccc(CNC(=O)[C@H](Cc2ccccc2)Nc2ccnc(NCC3CCCCC3)n2)cc1 [TCMDC-134709] | -30.11
65 | O=C(/C=C/c1ccc([N+](=O)[O-])cc1)N1CCC(CCN2CCC(c3c[nH]c4ccccc34)CC2)CC1 [TCMDC-139940] | -27.66
66 | Nc1ncnc2c1ncn2C(CO)Cc1ccc(O)cc1 (centres unmarked) [TCMDC-137893] | -20.6
67 | CN(CCNCc1ccc(-c2cccc(-c3nc4ccccc4[nH]3)c2)cc1)S(C)(=O)=O.O=C(O)C(F)(F)F [TCMDC-132561] | 23.76
68 | CCOC(=O)c1cc2c(CCN3C(=O)c4ccccc4C3=O)cn(C)c2cc1-c1ccncc1 [TCMDC-138099] | 108.6
